Measured values as given in PubChem BioAssay (EPA / NIEHS).
Activity calls are given as the source filed them. How the source made its calls: active means hit-call score of the fitted dose curve at least 0.9, where 1 is the maximum; inactive means score below 0.9.

How the values were obtained:
[1] = ATG_E_Box_CIS: Attagene CIS-FACTORIAL HepG2 Assay for human Enhancer Box (E-box) (AID 2282936); conditions: HepG2 E-box cis-reporter transcription, actives raise or lower the signal
How it was run: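 Multiplexed CIS reporter system in transiently transfected HepG2 cells measures native transcription factor activity. Reporter RNA after 24 h exposure is profiled by RT-PCR-capillary electrophoresis.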

[2] = ATG_M_61_CIS: Attagene CIS-FACTORIAL HepG2 Assay for M61 Transcription Factor (Internal Marker) (AID 2282937); conditions: HepG2 Attagene CIS-FACTORIAL M61 internal marker reporter; actives raise or lower the signal
How it was run: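 Readout is reporter mRNA by RT-PCR, fluorescent primer extension and capillary electrophoresis, with gain or loss fitted relative to DMSO. Transfected HepG2 cells carrying endogenous-TF-driven cis reporters were exposed to chemicals for 24 hours.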

[3] = ATG_EGR_CIS: Attagene CIS-FACTORIAL HepG2 Assay for human Early Growth Response 1 (EGR1) (AID 2282938); conditions: HepG2 Attagene CIS-FACTORIAL EGR reporter mRNA; actives raise or lower the signal
How it was run: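 After 24 h compound exposure, RNA from reporter-transfected HepG2 cells was reverse-transcribed, PCR-amplified, fluorescently labelled and resolved by capillary electrophoresis. EGR1 reporter transcript changes, up or down, were fitted against DMSO, reflecting endogenous transcription-factor activity.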

[4] = ATG_ERE_CIS: Attagene CIS-FACTORIAL HepG2 Assay for Estrogen Response Element (ERE) (AID 2282940); conditions: HepG2 ERE cis-reporter, Attagene RNA transcript; actives raise or lower the signal
How it was run: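 HepG2 cells transiently transfected with multiplexed cis-element reporter units, measuring endogenous transcription factor activity; ERE reporter mRNA quantified after 24 h exposure by RT-PCR, fluorescent labelling, HpaI digestion and capillary electrophoresis. Bidirectional change versus DMSO.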

[5] = ATG_Ets_CIS: Attagene CIS-FACTORIAL HepG2 Assay for human Erythroblast Transformation Specific (ETS) (AID 2282941); conditions: HepG2 ETS cis-reporter transcription, actives raise or lower the signal
How it was run: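 Human HepG2 hepatoma cells were transiently transfected with promoter-driven reporter constructs and treated for 24 hours. Reporter transcripts were quantified by RT-PCR with fluorescent primer extension; bidirectional curve fitting used DMSO as reference.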

[6] = biological target: Hepatocyte nuclear factor 3-beta (Homo sapiens) (UniProt Q9Y261); assay: ATG_FoxA2_CIS: Attagene CIS-FACTORIAL HepG2 Assay for human Forkhead box A2 (FOXA2) (AID 2282942); conditions: HepG2 cis-reporter transcription factor activity, 24 h; actives raise or lower the signal
How it was run: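 Endogenous transcription factor activity is captured via cis-element-driven reporter transcripts in transfected HepG2. Total RNA taken at 24 h post-dosing; labelled RT-PCR products resolved by capillary electrophoresis. Gain or loss fitted versus DMSO.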

[7] = ATG_FoxO_CIS: Attagene CIS-FACTORIAL HepG2 Assay for human Forkhead box O (FoxO) (AID 2282943); conditions: HepG2 Attagene cis-reporter, FoxO element, mRNA; actives raise or lower the signal
How it was run: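 Values reflect reporter mRNA induction or loss in HepG2 cells 24 h post-dosing, fitted bidirectionally with DMSO as negative control and baseline. Detection used RT-PCR and fluorescence capillary electrophoresis.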

[8] = ATG_GATA_CIS: Attagene CIS-FACTORIAL HepG2 Assay for human GATA Binding Protein (AID 2282944); conditions: HepG2 GATA cis-element reporter, Attagene multiplex mRNA; actives raise or lower the signal
How it was run: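 HepG2 cells transiently transfected with multiplexed cis-element reporter units measure endogenous GATA activity; after 24 h compound exposure, reporter mRNA quantified by RT-PCR and capillary electrophoresis. Changes fitted in both directions vs DMSO.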

[9] = ATG_GLI_CIS: Attagene CIS-FACTORIAL HepG2 Assay for human Zinc Finger Protein GLI1 (AID 2282945); conditions: HepG2, Attagene cis-factorial reporter mRNA, GLI element; actives raise or lower the signal
How it was run: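 HepG2 cells transiently transfected with cis-promoter multiplexed reporter units report endogenous transcription factor activity. After 24 h chemical exposure, reporter mRNA was quantified by RT-PCR, 6-FAM labelling, HpaI digestion and capillary electrophoresis, with bidirectional fitting against DMSO.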

[10] = ATG_GRE_CIS: Attagene CIS-FACTORIAL HepG2 Assay for human Glucocorticoid Response Elements (GRE) (AID 2282947); conditions: HepG2 GRE cis-reporter, Attagene multiplex mRNA; actives raise or lower the signal
How it was run: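 Following 24 h chemical exposure of transiently transfected HepG2 cells, total RNA was reverse-transcribed and reporter cDNA amplified, fluorescently labelled and sized by capillary electrophoresis. Signal gain or loss was fitted relative to DMSO vehicle.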

[11] = ATG_ISRE_CIS: Attagene CIS-FACTORIAL HepG2 Assay for human Interferon Regulatory Factor 1 (IRF1) binding to an Interferon-Stimulated Response Element (ISRE) (AID 2282948); conditions: HepG2 ISRE cis-reporter (Attagene), mRNA transcription readout; actives raise or lower the signal
How it was run: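 Cell-based cis-reporter assay; HepG2; 24 h exposure; reporter mRNA by RT-PCR plus capillary electrophoresis fluorescence; activity in either direction scored relative to DMSO.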

[12] = ATG_M_32_CIS: Attagene CIS-FACTORIAL HepG2 Assay for M32 Transcription Factor (Internal Marker) (AID 2282949); conditions: HepG2 Attagene cis-factorial M32 reporter, mRNA; actives raise or lower the signal;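 further: background control marker of the multiplexed CIS panel rather than a real target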
How it was run: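 Fluorescent capillary electrophoresis peaks of HpaI-digested, FAM-labelled RT-PCR reporter products give the signal. Source: transiently transfected human liver HepG2 cells, 24 h after chemical dosing; bidirectional fitting against DMSO.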

[13] = ATG_M_06_CIS: Attagene CIS-FACTORIAL HepG2 Assay for M06 Transcription Factor (Internal Marker) (AID 2282950); conditions: HepG2 Attagene CIS-FACTORIAL M06 internal marker reporter; actives raise or lower the signal
How it was run: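 Internal background marker within multiplexed cis-reporter HepG2 system. Cells transiently transfected, dosed 24 h; reporter mRNA measured by RT-PCR, HpaI digestion and capillary electrophoresis. Bidirectional fit relative to DMSO.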

[14] = biological target: Hypoxia-inducible factor 1-alpha (Homo sapiens) (UniProt Q16665); assay: ATG_HIF1a_CIS: Attagene CIS-FACTORIAL HepG2 Assay for human Hypoxia Inducible Factor 1 (HIF1A) (AID 2282951); conditions: HepG2 Attagene cis-factorial HIF1a reporter transcription; actives raise or lower the signal
How it was run: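 Activity is fitted in both directions relative to DMSO. Reporter transcripts are read by RT-PCR, fluorescent primer extension and capillary electrophoresis after 24 h chemical treatment. The cells are HepG2 carrying transiently transfected cis-element-driven reporter units responding to endogenous factors.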

[15] = biological target: Hepatocyte nuclear factor 6 (Homo sapiens) (UniProt Q9UBC0); assay: ATG_HNF6_CIS: Attagene CIS-FACTORIAL HepG2 Assay for human Hepatocyte Nuclear Factor 6 (HNF6) (AID 2282952); conditions: HepG2 Attagene cis-factorial HNF6 reporter transcription; actives raise or lower the signal
How it was run: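 HepG2 cells transiently transfected with cis-element-driven multiplexed reporter units measuring endogenous transcription factor activity. After 24 h exposure, reporter mRNA quantified by RT-PCR, FAM-labelled fragments and capillary electrophoresis; bidirectional fitting versus DMSO.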

[16] = biological target: Heat shock factor protein 1 (Homo sapiens) (UniProt Q00613); assay: ATG_HSE_CIS: Attagene CIS-FACTORIAL HepG2 Assay for human Heat Shock Transcription Factor 1 (HSE) (AID 2282953); conditions: HepG2 HSE cis-reporter, Attagene RNA transcription; actives raise or lower the signal
How it was run: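 HepG2 cells transfected with cis-promoter reporter units sensing endogenous transcription factor activity; reporter mRNA quantified 24 h post-dose by RT-PCR and capillary electrophoresis of 6-FAM-labelled products. Bidirectional fitting against DMSO.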

[17] = ATG_MRE_CIS: Attagene CIS-FACTORIAL HepG2 Assay for human Metal Responsive Element (MRE) (AID 2282954); conditions: HepG2 MRE cis-reporter transcription, Attagene multiplex; actives raise or lower the signal
How it was run: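 Step one: transfect HepG2 with cis-regulated reporter units. Step two: dose 24 h. Step three: isolate RNA, RT-PCR, 6-FAM label, HpaI digest, capillary electrophoresis. Fit bidirectionally to DMSO.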

[18] = ATG_PBREM_CIS: Attagene CIS-FACTORIAL HepG2 Assay for human Phenobarbital-responsive Enhancer Module (PBREM) (AID 2282955); conditions: HepG2 PBREM cis-reporter, Attagene multiplexed transcription; actives raise or lower the signal
How it was run: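 Endogenous transcription factor activity was read from reporter transcripts in transiently transfected human HepG2 liver cells after 24 h dosing. RT-PCR products were fluorescently labelled, HpaI-cut and sized by capillary electrophoresis; activity fitted bidirectionally against DMSO baseline.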

[19] = biological target: Bile acid receptor (Homo sapiens) (UniProt Q96RI1); assay: ATG_IR1_CIS: Attagene CIS-FACTORIAL HepG2 Assay for human Nuclear Receptor Subfamily 1 Group H Member 4 (NR1H4), IR1 submotif (AID 2282946); conditions: IR1 reporter transcription, actives raise or lower the signal
How it was run: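 Transient MRTU transfection, HepG2; 24 h dosing; RNA → RT-PCR → 6-FAM primer extension → HpaI digest → capillary electrophoresis fluorescence. Gain/loss of signal fitted relative to DMSO.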

[20] = ATG_M_19_CIS: Attagene CIS-FACTORIAL HepG2 Assay for M19 Transcription Factor (Internal Marker) (AID 2282939); conditions: HepG2 Attagene CIS-FACTORIAL M19 internal marker reporter; actives raise or lower the signal
How it was run: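 HepG2 cells transiently transfected with cis-regulated multiplexed reporter units, dosed 24 h. Reporter mRNA quantified by RT-PCR and capillary electrophoresis; internal background marker fitted bidirectionally versus DMSO.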

Measured: AC50

Chain of Heat shock factor protein 1 (Homo sapiens) (Q00613 whole entry, looked up): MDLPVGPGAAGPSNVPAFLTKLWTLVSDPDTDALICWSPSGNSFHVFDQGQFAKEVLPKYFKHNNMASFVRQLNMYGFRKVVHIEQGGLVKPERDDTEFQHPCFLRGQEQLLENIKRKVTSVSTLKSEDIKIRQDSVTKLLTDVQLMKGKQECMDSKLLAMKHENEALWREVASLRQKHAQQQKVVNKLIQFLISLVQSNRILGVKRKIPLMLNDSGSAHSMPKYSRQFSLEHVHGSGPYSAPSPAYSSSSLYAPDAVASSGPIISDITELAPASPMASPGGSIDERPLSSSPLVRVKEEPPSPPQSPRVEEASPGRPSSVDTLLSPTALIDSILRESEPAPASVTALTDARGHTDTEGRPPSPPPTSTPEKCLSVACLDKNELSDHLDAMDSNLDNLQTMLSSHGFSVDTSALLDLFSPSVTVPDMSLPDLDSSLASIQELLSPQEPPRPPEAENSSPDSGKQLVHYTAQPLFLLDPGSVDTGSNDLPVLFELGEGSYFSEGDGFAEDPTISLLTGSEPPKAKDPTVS
Chain of Hepatocyte nuclear factor 3-beta (Homo sapiens) (Q9Y261 whole entry, looked up): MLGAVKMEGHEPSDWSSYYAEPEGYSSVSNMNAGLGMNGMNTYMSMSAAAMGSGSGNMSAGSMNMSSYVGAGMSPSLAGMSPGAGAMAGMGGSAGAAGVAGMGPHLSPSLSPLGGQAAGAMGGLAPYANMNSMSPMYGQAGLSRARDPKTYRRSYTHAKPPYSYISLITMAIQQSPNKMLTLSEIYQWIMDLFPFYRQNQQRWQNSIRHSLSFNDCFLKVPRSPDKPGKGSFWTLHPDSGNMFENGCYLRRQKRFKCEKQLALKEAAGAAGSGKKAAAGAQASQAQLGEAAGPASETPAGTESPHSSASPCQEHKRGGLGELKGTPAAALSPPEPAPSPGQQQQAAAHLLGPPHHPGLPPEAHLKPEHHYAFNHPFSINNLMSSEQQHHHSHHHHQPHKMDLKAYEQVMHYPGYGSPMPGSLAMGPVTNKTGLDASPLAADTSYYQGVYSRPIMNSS
Chain of Hepatocyte nuclear factor 6 (Homo sapiens) (Q9UBC0 whole entry, looked up, the tested form may be a part): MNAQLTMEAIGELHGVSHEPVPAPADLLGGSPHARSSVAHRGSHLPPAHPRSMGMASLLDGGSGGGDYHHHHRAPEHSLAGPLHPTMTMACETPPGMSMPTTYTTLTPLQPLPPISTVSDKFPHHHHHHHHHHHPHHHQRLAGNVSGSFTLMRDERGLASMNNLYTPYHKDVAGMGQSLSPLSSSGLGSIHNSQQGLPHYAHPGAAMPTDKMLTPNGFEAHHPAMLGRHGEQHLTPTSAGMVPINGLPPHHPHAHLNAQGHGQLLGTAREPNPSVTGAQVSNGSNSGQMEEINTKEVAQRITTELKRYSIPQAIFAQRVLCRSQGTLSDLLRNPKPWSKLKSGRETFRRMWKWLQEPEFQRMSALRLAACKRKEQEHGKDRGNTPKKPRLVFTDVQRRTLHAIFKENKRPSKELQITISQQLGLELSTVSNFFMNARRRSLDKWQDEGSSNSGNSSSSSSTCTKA
Chain of Hypoxia-inducible factor 1-alpha (Homo sapiens) (Q16665 whole entry, looked up): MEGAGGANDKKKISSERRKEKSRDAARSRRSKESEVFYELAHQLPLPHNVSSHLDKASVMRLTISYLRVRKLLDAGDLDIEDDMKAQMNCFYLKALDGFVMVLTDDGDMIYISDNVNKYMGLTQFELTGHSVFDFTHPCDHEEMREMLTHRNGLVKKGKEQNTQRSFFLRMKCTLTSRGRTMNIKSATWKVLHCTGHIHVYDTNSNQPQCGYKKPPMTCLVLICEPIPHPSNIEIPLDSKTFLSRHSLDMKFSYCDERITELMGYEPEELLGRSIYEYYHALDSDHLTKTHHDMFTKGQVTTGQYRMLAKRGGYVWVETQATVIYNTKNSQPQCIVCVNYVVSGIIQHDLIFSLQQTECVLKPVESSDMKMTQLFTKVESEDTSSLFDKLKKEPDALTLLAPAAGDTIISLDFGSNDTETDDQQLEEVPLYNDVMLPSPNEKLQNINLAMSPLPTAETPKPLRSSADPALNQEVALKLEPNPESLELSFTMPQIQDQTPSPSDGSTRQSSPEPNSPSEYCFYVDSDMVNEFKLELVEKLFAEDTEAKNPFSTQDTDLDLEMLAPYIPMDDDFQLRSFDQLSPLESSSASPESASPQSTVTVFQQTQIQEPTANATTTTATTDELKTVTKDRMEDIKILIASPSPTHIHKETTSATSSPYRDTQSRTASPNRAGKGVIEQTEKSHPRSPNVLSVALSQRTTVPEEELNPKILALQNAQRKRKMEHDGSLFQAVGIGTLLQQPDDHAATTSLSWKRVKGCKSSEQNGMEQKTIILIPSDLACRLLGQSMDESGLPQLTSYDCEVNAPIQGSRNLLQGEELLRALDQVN
Chain of Bile acid receptor (Homo sapiens) (Q96RI1 whole entry, looked up): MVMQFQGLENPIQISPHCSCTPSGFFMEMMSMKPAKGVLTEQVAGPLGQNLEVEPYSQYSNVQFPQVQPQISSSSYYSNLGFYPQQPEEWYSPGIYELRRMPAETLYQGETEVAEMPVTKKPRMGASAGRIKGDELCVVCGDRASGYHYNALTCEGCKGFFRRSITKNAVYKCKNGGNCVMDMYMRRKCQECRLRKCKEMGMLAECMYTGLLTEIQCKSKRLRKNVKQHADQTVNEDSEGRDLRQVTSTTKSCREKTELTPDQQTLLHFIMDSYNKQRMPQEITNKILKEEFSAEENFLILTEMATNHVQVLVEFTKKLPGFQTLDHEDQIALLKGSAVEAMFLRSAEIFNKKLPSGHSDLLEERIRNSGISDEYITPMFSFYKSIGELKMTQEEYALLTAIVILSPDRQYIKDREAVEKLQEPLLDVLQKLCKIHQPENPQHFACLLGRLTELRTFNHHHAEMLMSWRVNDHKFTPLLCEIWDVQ

CC(=O)Nc1nnc(S(N)(=O)=O)s1
not listed: [19] | [20]
inactive: all other assays above

O=C(c1ccc(O)cc1)c1ccc(O)cc1O
active: [4] 0.84 µM
not listed: [20]
inactive: all other assays above

Cc1ccc(N)c([N+](=O)[O-])c1
not listed: [11] | [17] | [19] | [20]
inactive: all other assays above

CCC(CC)C(=O)O
not listed: [5] | [17] | [19]
inactive: all other assays above

Cn1c([N+](=O)[O-])cnc1COC(N)=O
not listed: [13] | [14] | [17] | [19] | [20]
inactive: all other assays above

CCO[Si](CCCN=C=O)(OCC)OCC
not listed: [5] | [10] | [19]
inactive: all other assays above

CCCc1ccc(OC)cc1
not listed: [5] | [6] | [18] | [19]
inactive: all other assays above
